In the library only some 2.4% were active in any assay of this set; here they are far more common.
BRCT inh green: BRCA1 BRCT-phosphoprotein interaction inhibition. P38398. BRCA1 BRCT-phosphopeptide binding, green fluorescence polarization. Potency, µM (titrated, usually from 76.9 µM), inactives show at the top dose activity change, negative = inhibition, most hits filed as inhibitors. 75,000 tested, 0.05% active;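 note: potency is the fitted concentration of half-maximal effect; plate controls were peptide without protein for full effect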
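Fluorescence polarization: His-tagged BRCT (~35 kDa BRCA1 C-terminus, 250 nM) bound to 100 nM fluorescein-labeled phosphorylated 10-aa BACH1 peptide, pH 7.3 phosphate buffer with DTT and Tween 20. Compounds incubated 12 min at room temperature; inhibition read as lowered polarization.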
ERK AVP block: blocks ERK signaling stimulated by vasopressin; HEK293-V1b, vasopressin-stimulated pERK AlphaScreen; Potency, µM (series often up to 57.5 µM), for inactives: top-dose activity, negative = inhibition, hits mostly inhibitors; 72,000 tested, 0.99% active; AID 995; note: potency is the fitted concentration of half-maximal effect; % is set by controls: 0 for no effect and ±100 for the full control effect; nearly all actives have a fitted effect of over 55% in size
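HEK293 cells stably expressing V1b receptor, seeded overnight in 1% FBS, were treated with compounds for 30 min at 37C, then stimulated 5 min with 25 nM vasopressin; phospho-ERK read by AlphaScreen SureFire after lysis.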
DNA Pol III inh: blocks replication by bacterial DNA polymerase III holoenzyme. reconstituted DNA polymerase III holoenzyme replication, biochemical. Potency, µM (highest dose often 57.1 µM), for the others: at the top dose activity change, negative = inhibition. 71,000 tested, 0.25% active; note: potency is the fitted concentration of half-maximal effect; % is set by controls: 0 for no effect and ±100 for the full control effect
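Reconstituted *E. coli* holoenzyme (0.35 nM Pol III, 1 nM beta, 154 nM SSB, 2 nM primase) was preincubated with compound for 15 min at RT. Synthesis on 1.4 nM ssM13Gori ran 35 min, then was stopped with PicoGreen/EDTA and read as dsDNA fluorescence.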
ALOX15 inhib: 15-hLO (ALOX15) enzyme inhibition. 74,000 tested, 1.4% active. purified 15hLO-1, xylenol orange hydroperoxide absorbance. Potency, µM (series often up to 57.1 µM), for the others: top-dose activity change, negative = inhibition, actives largely listed as inhibitors. P16050. AID 887; note: potency is the fitted concentration of half-maximal effect; % is set by controls: 0 for no effect and ±100 for the full control effect; nearly all actives have a fitted effect of over 55% in size
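Hydroperoxide formed from arachidonic acid (50 uM) by purified human 15hLO-1 (40 nM) oxidizes ferrous iron, and the ferric-xylenol orange complex is read at 573 versus 405 nm. Compounds were preincubated 15 min; reaction ran 6 min at room temperature.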
BRCT inh red: disrupts BRCA1 BRCT binding to phosphoprotein, red fluorophore readout; BRCT-phosphopeptide binding, red fluorescence polarization; P38398; AID 892; 75,000 tested, 0.03% active; Potency, µM (highest dose often 76.9 µM), inactives show at the top dose activity change, negative = inhibition, hits mostly inhibitors; note: % is set by controls: 0 for no effect and ±100 for the full control effect
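Fluorescence polarization: 100 nM His-tagged BRCA1 BRCT with 100 nM TAMRA-labelled phospho-BACH1 decapeptide, phosphate buffer pH 7.3 with 150 mM NaCl, DTT, 0.01% Tween 20; 12 min RT. Binding inhibition seen as FP decrease.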
TsaE inh: YjeE (TsaE) inhibition, E. coli | Potency, µM | AID 605 | purified YjeE enzyme, qHTS inhibition assay | P0AF67 | 71,000 tested, 0.05% active
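Purified YjeE (10 uM) with BODIPY Texas Red-labeled ADP probe (2 uM); compounds pin-transferred, 15 min at room temperature. Binding inhibition read as decreased fluorescence polarization; ADP titration as control.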
The depositor's hits bear a star; [ ] = another dose, or the depositor's remark. Calls come from the whole dose curve; as a rule, active = well fitted curve in the direction sought with a large enough effect; inconclusive = small, poorly fitted or top-dose-only effect, or another doubt; inactive = no such curve, though single readings can be large; an effect the other way counts as inactive or inconclusive.

What do the screens show for `Cc1nc(NCC2CCCO2)c2oc3ccccc3c2n1` (centres undefined)?
BRCT inh green: 3%; ERK AVP block: inconclusive; DNA Pol III inh: -1%; ALOX15 inhib: -16%; BRCT inh red: -3%; TsaE inh: inactive

What do the screens show for `COC(c1ccccc1Br)C(C)/C=C/CCO` (centres undefined)?
BRCT inh green: -3%[15.4 µM]; ERK AVP block: 16%[11.5 µM]; ALOX15 inhib: 1.6µM*; BRCT inh red: 0%[15.4 µM]

How did COc1ccc(OC2C=CC(c3ccccc3)OC2CO)c(C(C)=O)c1 (centres undefined) do in these assays?
BRCT inh green: 0%[15.4 µM]; ERK AVP block: 31%[11.5 µM]; ALOX15 inhib: 6%[11.4 µM]; BRCT inh red: 1%[15.4 µM]

What do the screens show for `O=C(O)C(Cc1cccs1)C(=O)O`?
BRCT inh green: -1%[15.4 µM]; ERK AVP block: 2%[11.5 µM]; DNA Pol III inh: -11%[11.4 µM]; ALOX15 inhib: 1%[11.4 µM]; BRCT inh red: 0%[15.4 µM]; TsaE inh: inactive

Results for CCOC(=O)Cc1csc(NC(=O)CSc2ncnc3c2cnn3-c2ccccc2Cl)n1 ?
BRCT inh green: 4%; ERK AVP block: 40µM*; DNA Pol III inh: 0%; ALOX15 inhib: -13%; BRCT inh red: -1%; TsaE inh: inactive

Results for O=C1CCCC2=C1C(c1ccco1)Nc1ccc3ccccc3c12 (centres undefined) ?
BRCT inh green: -4%; ERK AVP block: -27%; DNA Pol III inh: 25µM*; ALOX15 inhib: inconclusive; BRCT inh red: -5%; TsaE inh: inactive

What do the screens show for `CC(C)CN1CC2(CCN(C(=O)c3cccc(F)c3)CC2)C1`?
BRCT inh green: -3%; ERK AVP block: -13%; DNA Pol III inh: -1%; ALOX15 inhib: 5%; BRCT inh red: 2%; TsaE inh: inactive

Results for COc1cc2c(cc1OC)-c1cc(=Nc3c(C)cc(C)cc3C)n(C)c(=O)n1CC2 ?
BRCT inh green: 0%; ERK AVP block: 6.3µM*; DNA Pol III inh: 10%; ALOX15 inhib: inconclusive; BRCT inh red: -1%; TsaE inh: inactive

What do the screens show for `CN(C)S(=O)(=O)c1cccc(-c2nnc(SCc3cc(Cl)cc4c3OCOC4)n2N)c1`?
BRCT inh green: 1%; ERK AVP block: -9%; DNA Pol III inh: -6%; ALOX15 inhib: 13µM*; BRCT inh red: -2%; TsaE inh: inactive

What do the screens show for `N#CCCn1c(=O)c(CCc2ccccc2)nc2cnc(Oc3cccc(Cl)c3)nc21`?
BRCT inh green: 1%; ERK AVP block: 6%; DNA Pol III inh: 6%; ALOX15 inhib: 1%; BRCT inh red: -1%; TsaE inh: inactive

Results for C[N+]1(C)CCc2cc3c(cc2[C@@H]1[C@@H]1C(=O)Oc2c1ccc1c2OCO1)OCO3 ?
BRCT inh green: -3%; ERK AVP block: -3%; DNA Pol III inh: 0%; ALOX15 inhib: -13%[25.6 µM]; BRCT inh red: -1%; TsaE inh: inactive

How did Cc1ccccc1Nc1nc(CSc2nnc(-c3ccoc3C)n2C)cs1 do in these assays?
BRCT inh green: 1%; ERK AVP block: -13%; DNA Pol III inh: -7%; ALOX15 inhib: 13µM*; BRCT inh red: -3%; TsaE inh: inactive

How did CC1=C(C)C(=O)NC(Nc2nc(C)c3cc(C)cc(C)c3n2)N1 (centres undefined) do in these assays?
BRCT inh green: 1%; ERK AVP block: 14%; DNA Pol III inh: -17%; ALOX15 inhib: 0%; BRCT inh red: 0%; TsaE inh: inactive

How did C=CC(C1=CC(=O)C(OC)=CC1=O)c1ccccc1 (centres undefined) do in these assays?
BRCT inh green: -7%[3.08 µM]; ERK AVP block: -8%; ALOX15 inhib: 3.2µM*; BRCT inh red: -1%

How did CCOC(=O)c1ccc(NC(=O)c2ccc(CN3CCOCC3)cc2)cc1 do in these assays?
BRCT inh green: -1%; ERK AVP block: 32µM*; DNA Pol III inh: -6%; ALOX15 inhib: 12%; BRCT inh red: 0%; TsaE inh: inactive

How did Nc1nc(N)c2[nH]cnc2n1 (tested in a mixture with another compound) do in these assays?
BRCT inh green: 1%[15.4 µM]; ERK AVP block: -10%[11.5 µM]; DNA Pol III inh: 2%[11.4 µM]; ALOX15 inhib: 4%[11.4 µM]; BRCT inh red: -1%[15.4 µM]; TsaE inh: inactive

What do the screens show for `COc1ccc(CC(=O)c2ccc(O)cc2O)cc1`?
BRCT inh green: -1%[3.08 µM]; ERK AVP block: 15%; ALOX15 inhib: -13%; BRCT inh red: -2%

How did O=C(NCCCn1ccnc1)c1cc(-c2ccc3c(c2)OCO3)on1 do in these assays?
BRCT inh green: 0%; ERK AVP block: inconclusive; DNA Pol III inh: 1%; ALOX15 inhib: 15%; BRCT inh red: -1%; TsaE inh: inactive

How did O=C(c1ccncc1)N1CCC2(CC1)CN(c1ncccn1)C2 do in these assays?
BRCT inh green: -3%; ERK AVP block: 7%; DNA Pol III inh: -8%; ALOX15 inhib: -4%; BRCT inh red: 0%; TsaE inh: inactive

Results for O=C(O)CCCCn1ccc(=O)[nH]c1=O ?
BRCT inh green: -2%[15.4 µM]; ERK AVP block: -4%[11.5 µM]; DNA Pol III inh: 22%[11.4 µM]; ALOX15 inhib: -2%[11.4 µM]; BRCT inh red: -3%[15.4 µM]; TsaE inh: inactive

Results for CCC(c1nnnn1Cc1ccco1)N(Cc1cc2cc(C)cc(C)c2[nH]c1=O)CC1CCCO1 (centres undefined) ?
BRCT inh green: -4%; ERK AVP block: 4%; DNA Pol III inh: -2%; ALOX15 inhib: 10µM*; BRCT inh red: -1%; TsaE inh: inactive

How did c1ccc(Cc2nn3c(COc4ccccc4)nnc3s2)cc1 do in these assays?
BRCT inh green: 1%; ERK AVP block: -7%; DNA Pol III inh: -5%; ALOX15 inhib: -8%; BRCT inh red: 1%; TsaE inh: inactive

Results for C[C@@H]1C=CCC(=O)OC[C@H](C)C(=O)OC[C@H]2O[C@H]1C=C[C@@H]2O ?
BRCT inh green: -2%[15.4 µM]; ERK AVP block: -5%[11.5 µM]; ALOX15 inhib: -2%[11.4 µM]; BRCT inh red: -1%[15.4 µM]

How did N#CC1=C2SCN(c3ccccc3)CN2C(=O)CC1c1cccs1 (centres undefined) do in these assays?
BRCT inh green: 0%; ERK AVP block: -29%; DNA Pol III inh: -6%; ALOX15 inhib: 4µM*; BRCT inh red: -1%; TsaE inh: inactive

How did COc1cccc(-c2ccc3ncnc(NCc4cccs4)c3c2)c1 do in these assays?
BRCT inh green: 1%; ERK AVP block: 16µM*; DNA Pol III inh: 17%; ALOX15 inhib: 3%; BRCT inh red: 0%; TsaE inh: inactive

How did Cc1ccc(Cn2c(=S)[nH]c3ccc(N4CCOCC4)cc3c2=O)o1 do in these assays?
BRCT inh green: -9%; ERK AVP block: 32%; DNA Pol III inh: inconclusive; ALOX15 inhib: 16µM*; BRCT inh red: -7%; TsaE inh: inactive
